Source: PubChem BioAssay (Tox21)
Inconclusive results are not listed. Active and inactive are the calls of the source. Calls follow the shape of the dose curve; as a rule, active = well fitted curve in the direction sought with a large enough effect in the repeat runs; inconclusive = weak or mixed curves; inactive = no such curve, though single readings can be large; an effect the other way counts as inactive or inconclusive.

Assays:
[1] = qHTS RealTime-Glo MT Cell Viability Assay in HEK293 cells - 0 hour (AID 1224880); also: top concentration of the series differs between compounds; nearly all actives have a fitted effect of over 45% in size
How it was run: (§1)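 Luminescence readout at each listed time point; HEK293, 600 cells/well, RealTime-Glo MT reagent added with cells; compounds pinned (23 nL in DMSO) after 5 h at 37 C; continuous culture at 37 C.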

[2] = A CellTox Green Cytotoxicity Assay to monitor cytotoxicity in HEK293 cells - 32 hour (AID 1224881); also: nearly all actives have a fitted effect of over 40% in size
How it was run: (§2)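 Read-out: fluorescence of a cell-impermeant cyanine dye staining DNA of dead cells, proportional to cytotoxicity. HEK293, 600 cells/well with reagent, compound (23 nL DMSO) added after 5 h; reads at 0, 8, 16, 24, 32, 40 h.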

[3] = A CellTox Green Cytotoxicity Assay to monitor cytotoxicity in HepG2 cells - 0 hour (AID 1224882); also: nearly all actives have a fitted effect of over 35% in size
How it was run: (§3)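 HepG2, 600 cells/well premixed w/ CellTox Green; 5 h settle, 37 C/5% CO2; pintool cpd add (DMSO); 37 C, 40 h; fluorescence read at 0, 8, 16, 24, 32, 40 h.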

[4] = A CellTox Green Cytotoxicity Assay to monitor cytotoxicity in HepG2 cells - 32 hour (AID 1224883); also: nearly all actives have a fitted effect of over 50% in size
How it was run: as §3

[5] = A CellTox Green Cytotoxicity Assay to monitor cytotoxicity in HEK293 cells - 8 hour (AID 1224884); also: nearly all actives have a fitted effect of over 35% in size
How it was run: as §2

[6] = qHTS RealTime-Glo MT Cell Viability Assay in HepG2 cells - 16 hour (AID 1224885); also: nearly all actives have a fitted effect of over 50% in size
How it was run: (§4)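 HepG2 cells (600/well) were dispensed with RealTime-Glo reagents, incubated 5 h at 37 °C, then treated with compounds in DMSO for up to 40 h. Nonlytic NanoLuc luminescence reflecting viable cells was read at each stated time point.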

[7] = qHTS RealTime-Glo MT Cell Viability Assay in HEK293 cells - 24 hour (AID 1224886); also: nearly all actives have a fitted effect of over 50% in size; also: potency is read from the fitted curve at half-maximal effect; as to activity change, negative = cytotoxicity: top concentration of the series differs between compounds
How it was run: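 HEK293 cells seeded with NanoLuc/prosubstrate reagent, rested 5 h at 37 C, then dosed and kept at 37 C up to 40 h. Nonlytic real-time luminescence from viable cells read at 0, 8, 16, 24, 32 and 40 h.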

[8] = qHTS RealTime-Glo MT Cell Viability Assay in HEK293 cells - 8 hour (AID 1224887); also: nearly all actives have a fitted effect of over 50% in size; also: potency is read from the fitted curve at half-maximal effect; as to activity change, negative = cytotoxicity: top concentration of the series differs between compounds
How it was run: as §1

[9] = qHTS RealTime-Glo MT Cell Viability Assay in HepG2 cells - 0 hour (AID 1224889); also: nearly all actives have a fitted effect of over 50% in size
How it was run: as §4

[10] = A CellTox Green Cytotoxicity Assay to monitor cytotoxicity in HEK293 cells - 16 hour (AID 1224888); also: nearly all actives have a fitted effect of over 35% in size
How it was run: as §2
% is scaled to controls: 0 for no effect and ±100 for the full control effect.

COC(=O)CCCCCCCC(=O)OC
inactive: Potency [1] | Potency [2] | outcome [3] | Potency [4] | Potency [5] | outcome [6] | Potency [7] | Potency [8] | Potency [9]

N[C@@H](CCC(=O)N[C@@H](CS)C(=O)NCC(=O)O)C(=O)O
inactive: activity change, negative = cytotoxicity [1] 8.63% [at 15.8 µM] | cytotoxicity increase [2] 2.25% [at 15.8 µM] | cytotoxicity [3] -0.523% [at 15.8 µM] | cytotoxicity increase [4] -10.1% [at 15.8 µM] | cytotoxicity increase [5] 2.4% [at 15.8 µM] | activity change, negative = cytotoxic [6] 2.53% [at 15.8 µM] | activity change, negative = cytotoxicity [7] 7.83% [at 15.8 µM] | activity change, negative = cytotoxicity [8] 10.5% [at 15.8 µM] | activity change [10] 0.448% [at 15.8 µM] | activity change, negative = cytotoxicity [9] 1.78% [at 15.8 µM]

O=C(/N=N/C(=O)OCc1ccccc1)OCc1ccccc1
inactive: Potency [1] | Potency [2] | outcome [3] | Potency [4] | Potency [5] | outcome [6] | Potency [7] | Potency [8] | outcome [10] | Potency [9]

O=C(O)C(=O)Cc1ccccc1
inactive: Potency [1] | Potency [2] | outcome [3] | Potency [4] | Potency [5] | outcome [6] | Potency [7] | Potency [8] | Potency [9]

O=C(CS(=O)Cc1ccco1)NC/C=C\COc1cc(CN2CCCCC2)ccn1 (centres undefined)
inactive: Potency [1] | Potency [2] | outcome [3] | Potency [4] | Potency [5] | Potency [7] | Potency [8]

CCCCCOC(=O)CCC
inactive: Potency [1] | Potency [2] | outcome [3] | Potency [4] | Potency [5] | outcome [6] | Potency [7] | Potency [8] | outcome [10] | Potency [9]

CCCCCCOc1ccccc1C(N)=O
inactive: Potency [1] | Potency [2] | outcome [3] | Potency [4] | Potency [5] | outcome [6] | Potency [9]

NS(=O)(=O)c1ccc(NC(=O)CCC(=O)O)cc1
inactive: Potency [1] | Potency [2] | outcome [3] | Potency [4] | Potency [5] | outcome [6] | Potency [7] | Potency [8] | outcome [10] | Potency [9]

CN(C)C(=O)CNC(=O)Cc1ccccc1
inactive: Potency [1] | Potency [2] | outcome [3] | Potency [4] | Potency [5] | outcome [6] | Potency [7] | Potency [8] | outcome [10] | Potency [9]

Cc1c(I)c(=O)n(-c2ccccc2)n1C
inactive: Potency [1] | Potency [2] | outcome [3] | Potency [4] | Potency [5] | outcome [6] | Potency [7] | Potency [8] | Potency [9]

CCOc1cc([N+](=O)[O-])c(OCC)cc1N1CCOCC1
inactive: Potency [1] | Potency [2] | outcome [3] | Potency [4] | Potency [5] | outcome [6] | outcome [10] | Potency [9]
active: Potency [7] 15.5 µM | Potency [8] 15.5 µM

CC1(CO)CN(c2ccccc2)NC1=O (centres undefined)
inactive: Potency [1] | Potency [2] | outcome [3] | Potency [4] | Potency [5] | outcome [6] | Potency [7] | Potency [8] | outcome [10] | Potency [9]

O=P(O)(O)OP(=O)(O)O
inactive: Potency [1] | Potency [2] | outcome [3] | Potency [4] | Potency [5] | outcome [6] | Potency [7] | Potency [8] | outcome [10] | Potency [9]

Cc1cccc(OCC(O)CNC(C)(C)C)c1C (centres undefined)
inactive: Potency [1] | Potency [2] | outcome [3] | Potency [4] | Potency [5] | Potency [7] | Potency [8] | outcome [10]

CCCCC(CC)COCCO (centres undefined)
inactive: Potency [1] | Potency [2] | outcome [3] | Potency [4] | Potency [5] | outcome [6] | Potency [7] | Potency [8] | Potency [9]

CCCCCCCC/C=C\CCCCCCCC(=O)OCCCC
inactive: activity change, negative = cytotoxicity [1] -2.24% [at 15.8 µM] | cytotoxicity increase [2] -35.2% [at 15.8 µM] | cytotoxicity [3] -2.01% [at 15.8 µM] | cytotoxicity increase [4] -13.6% [at 15.8 µM] | cytotoxicity increase [5] -25.9% [at 15.8 µM] | activity change, negative = cytotoxic [6] 1.32% [at 15.8 µM] | activity change [10] -29.4% [at 15.8 µM] | activity change, negative = cytotoxicity [9] -22.5% [at 15.8 µM]

O=C(NCCc1c[nH]c2ccccc12)c1cccnc1
inactive: Potency [1] | Potency [2] | outcome [3] | Potency [4] | Potency [5] | outcome [6] | Potency [7] | Potency [8] | outcome [10] | Potency [9]

CC(=O)OC(C)OC(=O)C(C)c1ccc(-c2ccccc2)c(F)c1 (centres undefined)
inactive: Potency [1] | Potency [2] | outcome [3] | Potency [4] | Potency [5] | outcome [6] | Potency [7] | Potency [8] | Potency [9]

CCCCCCCCC1CCC(=O)O1 (centres undefined)
inactive: Potency [1] | Potency [2] | outcome [3] | Potency [4] | Potency [5] | outcome [6] | Potency [7] | Potency [8] | Potency [9]

CCN(C)C(=O)Oc1cccc([C@H](C)N(C)C)c1
inactive: Potency [1] | Potency [2] | outcome [3] | Potency [4] | Potency [5] | outcome [6] | Potency [7] | Potency [8] | outcome [10] | Potency [9]

CC(=O)Nc1ccc(S(=O)(=O)Nc2ccc([N+](=O)[O-])cc2)cc1
inactive: Potency [1] | Potency [2] | outcome [3] | Potency [4] | Potency [5] | Potency [7] | Potency [8]

O=C1CCCC(=O)O1
inactive: Potency [1] | Potency [2] | outcome [3] | Potency [4] | Potency [5] | outcome [6] | Potency [7] | Potency [8] | Potency [9]

CC1COc2ccccc2N1 (centres undefined)
inactive: Potency [1] | Potency [2] | outcome [3] | Potency [4] | Potency [5] | outcome [6] | Potency [8] | outcome [10] | Potency [9]

OCCC(F)(F)C(F)(F)C(F)(F)C(F)(F)C(F)(F)C(F)(F)C(F)(F)C(F)(F)F
inactive: Potency [1] | Potency [2] | outcome [3] | Potency [4] | Potency [5] | outcome [6] | Potency [7] | Potency [8] | outcome [10] | Potency [9]
